Measurements from the supplement of paper PMC11732987, “Enantioselective OTUD7B fragment discovery through chemoproteomics screening and high-throughput optimisation” (Communications Chemistry, 2025).

Assays:
Assay in all cases: log2 ratio of Biotin-Ahx-Ub-VS probe labelling (fragment/DMSO); higher = less target engagement (more negative = stronger competition), active = hit call of the paper (q ≤ 0.05, log2 ratio ≤ -1)
Settings in all cases: compound concentration: 200 uM; treatment time: 3 h
USP16 = USP16 (UniProt Q9Y5T5)
In short: (§1)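 Global-median-normalised Spectronaut label-free quantities were compared by unpaired t-test, and values are average log2 ratios of fragment over vehicle. Only proteins with ≥2 unique peptides were used. HEK293T lysate (495 µg per sample) was treated in triplicate with fragment at 200 µM or vehicle for 3 h and then with Biotin-Ahx-Ub-VS at 0.5 µM final for 1 h. Labelled DUBs were then NeutrAvidin-enriched, digested with LysC and trypsin, and run by diaPASEF LC-MS/MS.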

USP19 = target: T1, USP19 (UniProt O94966)
T1 sequence (whole entry): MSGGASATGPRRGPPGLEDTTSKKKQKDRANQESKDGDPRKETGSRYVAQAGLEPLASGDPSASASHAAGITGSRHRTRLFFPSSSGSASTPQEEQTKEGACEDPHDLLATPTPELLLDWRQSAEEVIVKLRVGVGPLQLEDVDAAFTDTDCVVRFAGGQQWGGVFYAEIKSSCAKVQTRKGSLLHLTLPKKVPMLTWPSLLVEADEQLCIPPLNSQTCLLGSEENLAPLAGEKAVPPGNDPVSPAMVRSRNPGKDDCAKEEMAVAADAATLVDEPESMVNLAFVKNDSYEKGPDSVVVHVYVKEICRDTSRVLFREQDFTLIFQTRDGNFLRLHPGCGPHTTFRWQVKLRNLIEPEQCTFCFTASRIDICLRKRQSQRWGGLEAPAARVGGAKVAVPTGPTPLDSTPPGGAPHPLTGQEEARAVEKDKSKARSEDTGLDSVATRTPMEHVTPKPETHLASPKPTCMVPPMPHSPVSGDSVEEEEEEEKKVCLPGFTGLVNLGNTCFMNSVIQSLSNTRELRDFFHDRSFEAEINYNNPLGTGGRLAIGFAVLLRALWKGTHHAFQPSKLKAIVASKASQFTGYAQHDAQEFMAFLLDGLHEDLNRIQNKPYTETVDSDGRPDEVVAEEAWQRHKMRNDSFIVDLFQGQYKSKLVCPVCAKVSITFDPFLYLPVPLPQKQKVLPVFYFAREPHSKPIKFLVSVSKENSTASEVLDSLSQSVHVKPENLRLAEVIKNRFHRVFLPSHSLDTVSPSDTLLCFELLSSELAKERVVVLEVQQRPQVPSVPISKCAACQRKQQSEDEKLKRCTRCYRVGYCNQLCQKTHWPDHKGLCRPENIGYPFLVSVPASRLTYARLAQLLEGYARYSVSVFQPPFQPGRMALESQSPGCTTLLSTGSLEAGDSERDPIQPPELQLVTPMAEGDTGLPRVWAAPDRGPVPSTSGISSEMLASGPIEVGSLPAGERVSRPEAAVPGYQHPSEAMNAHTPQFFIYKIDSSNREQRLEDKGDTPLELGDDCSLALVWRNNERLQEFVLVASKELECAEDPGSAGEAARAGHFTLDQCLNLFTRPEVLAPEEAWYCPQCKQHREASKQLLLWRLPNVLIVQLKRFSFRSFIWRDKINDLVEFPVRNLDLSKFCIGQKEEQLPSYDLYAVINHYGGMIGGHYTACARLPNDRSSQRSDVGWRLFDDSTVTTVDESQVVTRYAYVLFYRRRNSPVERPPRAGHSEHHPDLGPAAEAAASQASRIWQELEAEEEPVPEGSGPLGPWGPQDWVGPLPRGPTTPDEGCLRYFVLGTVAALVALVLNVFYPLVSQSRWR
In short: as §1

USP24 = USP24 (UniProt Q9UPU5)
In short: as §1

USP25 = target: T2, USP25 (UniProt Q9UHP3)
T2 sequence (whole entry): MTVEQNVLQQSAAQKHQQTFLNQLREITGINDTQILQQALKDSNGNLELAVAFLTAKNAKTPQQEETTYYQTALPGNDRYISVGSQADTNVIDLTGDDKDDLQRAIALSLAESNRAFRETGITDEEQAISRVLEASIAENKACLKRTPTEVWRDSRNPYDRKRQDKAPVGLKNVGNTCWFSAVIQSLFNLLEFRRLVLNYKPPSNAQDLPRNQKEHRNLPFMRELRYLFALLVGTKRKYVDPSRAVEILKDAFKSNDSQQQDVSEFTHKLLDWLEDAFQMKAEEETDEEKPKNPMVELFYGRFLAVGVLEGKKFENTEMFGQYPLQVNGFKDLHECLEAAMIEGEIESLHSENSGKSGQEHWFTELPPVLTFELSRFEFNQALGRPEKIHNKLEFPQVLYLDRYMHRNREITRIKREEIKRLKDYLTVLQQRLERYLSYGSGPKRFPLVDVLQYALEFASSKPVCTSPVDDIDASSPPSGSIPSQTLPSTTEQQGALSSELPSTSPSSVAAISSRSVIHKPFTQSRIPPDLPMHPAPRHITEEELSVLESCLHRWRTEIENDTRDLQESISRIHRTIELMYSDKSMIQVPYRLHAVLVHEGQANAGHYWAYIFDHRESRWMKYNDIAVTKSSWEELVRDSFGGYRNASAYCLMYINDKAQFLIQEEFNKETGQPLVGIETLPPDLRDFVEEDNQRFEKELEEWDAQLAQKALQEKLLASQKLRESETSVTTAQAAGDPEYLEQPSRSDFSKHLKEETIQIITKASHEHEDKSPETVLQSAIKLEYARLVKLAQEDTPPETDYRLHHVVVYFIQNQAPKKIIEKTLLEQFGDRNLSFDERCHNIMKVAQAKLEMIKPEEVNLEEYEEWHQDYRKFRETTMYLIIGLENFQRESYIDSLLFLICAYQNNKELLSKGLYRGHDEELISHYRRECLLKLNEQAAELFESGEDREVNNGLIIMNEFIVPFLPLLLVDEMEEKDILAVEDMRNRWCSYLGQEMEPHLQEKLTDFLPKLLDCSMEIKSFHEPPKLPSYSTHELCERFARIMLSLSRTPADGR
In short: as §1

USP28 = target: T3, USP28 (UniProt Q96RU2)
T3 sequence (whole entry): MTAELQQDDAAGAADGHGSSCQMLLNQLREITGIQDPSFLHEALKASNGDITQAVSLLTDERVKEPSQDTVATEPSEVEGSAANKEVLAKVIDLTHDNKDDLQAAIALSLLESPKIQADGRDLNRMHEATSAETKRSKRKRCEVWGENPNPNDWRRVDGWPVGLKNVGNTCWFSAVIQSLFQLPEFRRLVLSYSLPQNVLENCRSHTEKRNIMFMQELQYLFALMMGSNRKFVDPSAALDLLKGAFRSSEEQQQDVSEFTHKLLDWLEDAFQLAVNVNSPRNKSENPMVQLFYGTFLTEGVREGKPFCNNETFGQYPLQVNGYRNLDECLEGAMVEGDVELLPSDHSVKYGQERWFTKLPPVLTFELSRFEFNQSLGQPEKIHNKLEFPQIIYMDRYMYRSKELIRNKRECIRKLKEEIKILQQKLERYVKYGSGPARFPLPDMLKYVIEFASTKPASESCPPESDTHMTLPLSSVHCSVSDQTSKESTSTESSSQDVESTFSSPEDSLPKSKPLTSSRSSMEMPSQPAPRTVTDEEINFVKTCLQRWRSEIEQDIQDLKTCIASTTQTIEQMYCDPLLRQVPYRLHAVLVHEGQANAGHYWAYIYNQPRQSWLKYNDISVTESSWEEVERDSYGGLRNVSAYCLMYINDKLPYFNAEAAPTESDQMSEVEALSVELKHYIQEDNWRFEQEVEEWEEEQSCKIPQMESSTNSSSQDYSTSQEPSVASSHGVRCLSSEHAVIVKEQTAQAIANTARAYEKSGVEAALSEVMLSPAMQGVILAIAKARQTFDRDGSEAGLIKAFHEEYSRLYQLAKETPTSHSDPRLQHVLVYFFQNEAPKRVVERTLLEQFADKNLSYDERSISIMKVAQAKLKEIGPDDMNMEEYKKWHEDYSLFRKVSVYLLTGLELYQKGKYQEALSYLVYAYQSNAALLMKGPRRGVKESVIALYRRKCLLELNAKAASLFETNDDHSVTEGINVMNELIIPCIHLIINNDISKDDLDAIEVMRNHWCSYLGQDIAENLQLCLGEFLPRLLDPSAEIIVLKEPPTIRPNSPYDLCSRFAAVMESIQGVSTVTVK
In short: as §1

Measured: log2 ratio of Biotin-Ahx-Ub-VS probe labelling

Sequence of USP16 (Q9Y5T5 whole entry, looked up, the tested form may be a part): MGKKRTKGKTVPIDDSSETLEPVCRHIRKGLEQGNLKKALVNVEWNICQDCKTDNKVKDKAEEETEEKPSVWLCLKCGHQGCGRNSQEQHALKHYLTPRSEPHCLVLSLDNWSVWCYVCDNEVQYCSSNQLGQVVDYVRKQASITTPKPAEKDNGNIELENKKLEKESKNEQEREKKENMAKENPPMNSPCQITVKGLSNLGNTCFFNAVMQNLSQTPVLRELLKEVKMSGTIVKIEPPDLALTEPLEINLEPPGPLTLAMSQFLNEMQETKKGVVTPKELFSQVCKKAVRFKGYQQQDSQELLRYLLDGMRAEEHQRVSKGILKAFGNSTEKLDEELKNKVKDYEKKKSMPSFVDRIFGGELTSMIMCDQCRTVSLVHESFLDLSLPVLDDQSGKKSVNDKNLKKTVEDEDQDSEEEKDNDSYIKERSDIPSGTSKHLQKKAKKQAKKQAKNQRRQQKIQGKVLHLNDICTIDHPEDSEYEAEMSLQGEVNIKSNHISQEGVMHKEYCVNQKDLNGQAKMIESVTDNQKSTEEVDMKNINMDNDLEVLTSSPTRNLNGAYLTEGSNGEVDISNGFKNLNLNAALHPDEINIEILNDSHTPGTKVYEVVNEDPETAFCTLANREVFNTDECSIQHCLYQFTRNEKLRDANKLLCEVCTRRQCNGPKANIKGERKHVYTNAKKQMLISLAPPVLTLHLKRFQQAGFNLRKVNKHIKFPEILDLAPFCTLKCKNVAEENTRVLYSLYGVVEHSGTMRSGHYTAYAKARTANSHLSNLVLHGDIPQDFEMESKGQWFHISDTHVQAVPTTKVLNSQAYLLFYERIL
Sequence of USP24 (Q9UPU5 whole entry): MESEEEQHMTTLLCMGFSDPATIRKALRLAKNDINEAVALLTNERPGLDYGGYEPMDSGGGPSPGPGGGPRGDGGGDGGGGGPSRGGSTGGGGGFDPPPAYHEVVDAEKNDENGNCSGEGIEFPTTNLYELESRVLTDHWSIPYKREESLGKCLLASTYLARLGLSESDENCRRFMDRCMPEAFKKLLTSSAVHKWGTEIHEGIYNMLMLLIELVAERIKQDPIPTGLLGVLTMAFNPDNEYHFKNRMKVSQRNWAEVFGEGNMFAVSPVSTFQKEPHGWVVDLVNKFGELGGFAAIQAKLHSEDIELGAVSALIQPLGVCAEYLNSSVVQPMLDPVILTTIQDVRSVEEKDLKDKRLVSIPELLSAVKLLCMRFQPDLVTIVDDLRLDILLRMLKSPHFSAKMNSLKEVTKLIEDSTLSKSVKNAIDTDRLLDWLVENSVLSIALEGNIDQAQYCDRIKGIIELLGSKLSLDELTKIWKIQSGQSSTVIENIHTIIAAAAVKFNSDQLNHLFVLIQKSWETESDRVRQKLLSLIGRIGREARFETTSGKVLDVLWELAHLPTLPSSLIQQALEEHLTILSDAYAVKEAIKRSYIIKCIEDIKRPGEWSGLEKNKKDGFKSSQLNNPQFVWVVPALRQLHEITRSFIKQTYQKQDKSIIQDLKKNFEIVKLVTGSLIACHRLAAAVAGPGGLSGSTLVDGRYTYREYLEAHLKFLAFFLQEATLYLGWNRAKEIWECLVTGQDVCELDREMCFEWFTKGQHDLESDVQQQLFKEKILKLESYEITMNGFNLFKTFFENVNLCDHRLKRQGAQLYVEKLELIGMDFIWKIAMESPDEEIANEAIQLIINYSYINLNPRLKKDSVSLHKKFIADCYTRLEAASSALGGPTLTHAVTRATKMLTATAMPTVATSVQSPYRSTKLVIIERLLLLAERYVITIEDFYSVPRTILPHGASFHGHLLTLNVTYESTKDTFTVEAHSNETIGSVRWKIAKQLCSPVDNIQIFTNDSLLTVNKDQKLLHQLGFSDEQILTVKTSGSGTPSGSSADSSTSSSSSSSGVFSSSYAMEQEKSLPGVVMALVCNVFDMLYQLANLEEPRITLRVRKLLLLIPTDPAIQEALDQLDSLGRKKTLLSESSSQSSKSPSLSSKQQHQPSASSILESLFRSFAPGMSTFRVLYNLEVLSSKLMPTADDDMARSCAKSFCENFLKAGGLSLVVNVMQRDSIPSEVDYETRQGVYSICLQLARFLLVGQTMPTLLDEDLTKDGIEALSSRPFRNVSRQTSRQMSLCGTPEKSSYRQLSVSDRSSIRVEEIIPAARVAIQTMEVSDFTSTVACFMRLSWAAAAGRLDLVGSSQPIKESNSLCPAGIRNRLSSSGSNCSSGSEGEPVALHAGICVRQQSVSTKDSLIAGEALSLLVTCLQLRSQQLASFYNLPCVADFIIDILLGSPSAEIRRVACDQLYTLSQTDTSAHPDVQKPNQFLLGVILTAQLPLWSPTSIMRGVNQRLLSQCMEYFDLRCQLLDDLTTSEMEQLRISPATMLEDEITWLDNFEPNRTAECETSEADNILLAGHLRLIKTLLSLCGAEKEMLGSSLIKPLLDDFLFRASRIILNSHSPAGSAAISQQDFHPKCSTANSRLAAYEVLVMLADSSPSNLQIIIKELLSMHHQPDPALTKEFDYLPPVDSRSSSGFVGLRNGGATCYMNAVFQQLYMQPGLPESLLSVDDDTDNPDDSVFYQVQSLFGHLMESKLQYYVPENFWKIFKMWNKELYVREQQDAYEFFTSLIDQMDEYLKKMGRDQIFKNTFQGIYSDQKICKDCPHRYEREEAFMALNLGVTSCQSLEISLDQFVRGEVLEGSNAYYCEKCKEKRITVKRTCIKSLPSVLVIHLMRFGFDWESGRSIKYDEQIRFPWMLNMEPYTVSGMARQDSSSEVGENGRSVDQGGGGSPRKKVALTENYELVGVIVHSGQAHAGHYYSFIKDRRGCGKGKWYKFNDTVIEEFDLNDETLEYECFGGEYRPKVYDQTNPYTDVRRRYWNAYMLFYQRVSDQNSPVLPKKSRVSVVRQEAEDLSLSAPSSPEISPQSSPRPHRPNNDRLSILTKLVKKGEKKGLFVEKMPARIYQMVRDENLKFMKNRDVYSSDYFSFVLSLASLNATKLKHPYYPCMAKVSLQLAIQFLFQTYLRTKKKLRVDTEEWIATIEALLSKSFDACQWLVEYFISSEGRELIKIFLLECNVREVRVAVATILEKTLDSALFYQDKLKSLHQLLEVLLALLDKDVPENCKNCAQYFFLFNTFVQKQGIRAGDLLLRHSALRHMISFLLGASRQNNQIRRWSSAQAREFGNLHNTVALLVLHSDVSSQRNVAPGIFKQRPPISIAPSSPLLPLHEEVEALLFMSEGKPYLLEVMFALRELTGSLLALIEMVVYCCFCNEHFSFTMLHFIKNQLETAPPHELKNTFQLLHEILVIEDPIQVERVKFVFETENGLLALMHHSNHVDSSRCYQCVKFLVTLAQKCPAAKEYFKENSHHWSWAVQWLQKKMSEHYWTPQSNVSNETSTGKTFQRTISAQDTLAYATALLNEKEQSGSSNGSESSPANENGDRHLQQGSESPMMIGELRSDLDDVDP

Cc1nc(-c2cccc(NC(=O)CCl)c2)cs1
inactive: USP16 -0.418 | USP19 -0.375 | USP24 -0.903 | USP25 -0.554 | USP28 -0.634
